# Where a name gives a salt, the structure may show the parent alone.
# Columns and labels:
# Assay in all cases: Euclidean distance of Cell Painting phenotypic profile (signed KS, 77 features) to DMSO centroid (dimensionless distance); 5 or 10 uM (library dependent); higher = stronger phenotypic change vs DMSO (phenoactivity)
# Details in all cases: 48 h
# 786-O = system: 786-O
# Summary of the method: (§1)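 Five cancer lines, together with a healthy fibroblast line, received library compounds for 48 h at a library-dependent 10 or 5 uM and 0.1% DMSO final. Harmony then derived 77 features from confocal 20X images (9 fields/well) of the stained cells, scoring each as a signed Kolmogorov-Smirnov statistic against same-plate vehicle wells. After plate-position correction, correlation weighting and replicate averaging at the top dose, phenoactivity was taken as each profile's Euclidean distance to the median vehicle profile.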
# A549 = system: A549
# Summary of the method: as §1
# FB = system: FB
# Summary of the method: as §1
# HEPG2 = system: HEPG2
# Summary of the method: as §1
# OVCAR4 = system: OVCAR4
# Summary of the method: as §1
Compound,Euclidean distance (786-O),Euclidean distance (A549),Euclidean distance (FB),Euclidean distance (HEPG2),Euclidean distance (OVCAR4)
COC(=O)/C=C/C(=O)OC [Dimethyl Fumarate],1.01,1.07,0.598,1,1.15
CC1(C)C[C@@H]1C(=O)N/C(=C\CCCCSC[C@H](N)C(=O)O)C(=O)O [Cilastatin],0.899,0.574,1.49,0.578,0.796
CN[C@@H]1CCc2[nH]c3ccc(C(N)=O)cc3c2C1 [Frovatriptan Succinate],1.33,0.718,0.896,0.505,1.29
Cc1cc(C)nc(NS(=O)(=O)c2ccc(N)cc2)n1 [Sulfamethazine],1.04,0.914,0.861,0.849,1.17
O=C(Nc1ccc(OC(F)(F)Cl)cc1)c1cnc(N2CC[C@@H](O)C2)c(-c2cc[nH]n2)c1 [Asciminib (ABL001)],1.54,1.72,1.32,1.2,1.39
Cn1ccnc1S [Methimazole],1.71,1.61,2.81,1.08,2.25
O=C(CCCN1CCC(O)(c2ccc(Cl)cc2)CC1)c1ccc(F)cc1 [Haloperidol],1.27,0.777,1.09,1.04,1.95
CN(C(=O)c1ccc(F)cc1C(F)(F)F)C1CCN(c2nnc(-c3ccnn3C)c3ccccc23)CC1,1.45,0.959,1.03,1,1.53
Oc1ncnc2[nH]ncc12 [Allopurinol],1.04,0.955,1.01,0.506,1.21
COC(=O)OCOc1c2n(ccc1=O)N([C@@H]1c3ccccc3SCc3c1ccc(F)c3F)[C@@H]1COCCN1C2=O [Baloxavir marboxil],0.818,1.3,1.58,0.558,0.843
Cc1oncc1C(=O)Nc1ccc(C(F)(F)F)cc1 [Leflunomide],2.25,2.41,2.37,1.3,2.17
COC(=O)C[C@](O)(CCCC(C)(C)O)C(=O)O[C@@H]1C(OC)=C[C@]23CCCN2CCc2cc4c(cc2[C@H]13)OCO4 [Homoharringtonine],3.57,3.34,4.13,3.18,3.7
COc1c(O)cc2c(c1O)[C@@H]1O[C@H](CO)[C@@H](O)[C@H](O)[C@H]1OC2=O [Bergenin],1.22,0.742,0.906,0.765,2.16
NCCCC(N)(C(=O)O)C(F)F (stereo not given) [Eflornithine hydrochloride hydrate],1.45,1.26,1.21,0.792,1.43
N#C[C@@H]1C[C@@H]2C[C@@H]2N1C(=O)[C@@H](N)C12CC3CC(CC(O)(C3)C1)C2 [Saxagliptin hydrate],0.976,0.951,0.817,0.598,1.53
COc1cc2ccc(=O)oc2cc1O [Scopoletin],1.25,0.713,0.934,0.82,1.3
CN1CCC[C@@H]1Cc1c[nH]c2ccc(CCS(=O)(=O)c3ccccc3)cc12 [Eletriptan HBr],0.938,0.828,1.17,0.778,1.33
Nc1[nH]cnc2ncnc1-2 [Adenine HCl],1.09,0.466,1.18,0.46,1.59
NC(=O)c1nc(F)cnc1O [Favipiravir (T-705)],0.685,0.513,0.835,0.762,0.894
Cc1cccn2c(=O)c(-c3nnn[nH]3)cnc12 [Pemirolast potassium],1.31,0.747,0.893,0.682,1.05
CN(C)C(=N)NC(=N)N [Metformin HCl],1.61,0.837,1.26,0.474,1.78
CCC(=O)NCC[C@@H]1CCc2ccc3c(c21)CCO3 [Ramelteon],1.15,0.978,0.887,1.02,1.07
Cc1ccsc1C(=CCCN1CCC[C@@H](C(=O)O)C1)c1sccc1C [Tiagabine],0.676,0.377,0.779,0.574,1.14
Cc1nnc(C(=O)NC(C)(C)c2nc(C(=O)NCc3ccc(F)cc3)c(O)c(=O)n2C)o1 [Raltegravir potassium],1.12,0.895,1.33,0.632,1.04
O=C1c2ccccc2C(=O)C1c1ccccc1 [Phenindione],0.966,1.04,1.16,0.74,1.1

Compound,Euclidean distance (786-O),Euclidean distance (A549),Euclidean distance (FB),Euclidean distance (HEPG2),Euclidean distance (OVCAR4)
Nc1nc2cc(-c3ccc4ncc(C(=O)N5CCOCC5)n4c3)ccc2o1 [Serabelisib (INK-1117.MLN-1117.TAK-117)],1.02,1.76,2.6,1.39,1.61
O=C(NCCN1CCOCC1)c1ccc(Cl)cc1,1.01,1.34,0.812,0.538,1.07
O=c1n(CCCN2CCN(c3cccc(Cl)c3)CC2)nc2ccccn12 [Trazodone],0.477,1.03,0.908,0.599,1.37
NC(=O)c1ncn([C@@H]2O[C@H](CO)[C@@H](O)[C@H]2O)c1O [Mizoribine],1.26,0.927,0.917,0.657,0.855
CC[C@H](C)[C@H](N)C1=N[C@H](C(=O)N[C@@H](CC(C)C)C(=O)N[C@H](CCC(=O)O)C(=O)N[C@H](C(=O)N[C@H]2CCCCNC(=O)[C@H](CC(N)=O)NC(=O)[C@@H](CC(=O)O)NC(=O)[C@H](Cc3cnc[nH]3)NC(=O)[C@@H](Cc3ccccc3)NC(=O)[C@H]([C@@H](C)CC)NC(=O)[C@@H](CCCN)NC2=O)[C@@H](C)CC)CS1 [Bacitracin],1.65,1.13,0.901,0.726,1.22
CC1(C)[C@H](C(=O)O)N2C(=O)C[C@H]2S1(=O)=O [Sulbactam sodium],0.743,0.526,0.933,0.675,0.666
CCOCCn1c(N2CCCN(C)CC2)nc2ccccc21 [Emedastine],0.676,0.686,0.988,0.905,0.553
Cc1cc2c(s1)Nc1ccccc1N=C2N1CCN(C)CC1 [Olanzapine],1.03,1.01,1.48,0.621,1.61
C=C1C(=O)O[C@@H]2/C=C(\C)CC/C=C(\C)CC[C@@H]12 [Costunolide],1.27,0.924,1.01,1.29,0.93
C[C@@H]1C[C@H]2[C@@H]3CCC4=CC(=O)C=C[C@]4(C)[C@@]3(F)[C@@H](O)C[C@]2(C)[C@H]1C(=O)CO [Desoximetasone],1.28,2.05,1.89,0.967,2.03
CCCNC(=O)NS(=O)(=O)c1ccc(Cl)cc1 [Chlorpropamide],1.01,0.601,0.968,0.632,1.99
Cc1ccccc1C(OCCN(C)C)c1ccccc1 (stereo not given) [Orphenadrine Hydrochloride],0.905,1.11,0.736,0.938,1.08
CCN1CCCC1CNC(=O)c1cc(S(N)(=O)=O)ccc1OC (stereo not given) [Sulpiride],0.713,1.29,0.953,1.17,0.676
CN1CCN(C(c2ccccc2)c2ccccc2)CC1 [Cyclizine 2HCl],1.05,0.919,1.58,0.689,1.37
C=CCc1ccc(O)c(-c2cc(CC=C)ccc2O)c1 [Magnolol],1.13,0.915,0.817,0.94,1.17
CN1CC[C@H](c2c(O)cc(O)c3c(=O)cc(-c4ccccc4Cl)oc23)[C@H](O)C1 [Flavopiridol (Alvocidib)],3.09,3.07,3.22,2.66,3.72
CC1=C(C(=O)O)N2C(=O)[C@@H](NC(=O)[C@H](N)c3ccccc3)[C@H]2SC1 [Cephalexin],1.16,1.01,1.05,0.939,1.1
N[C@H]1C(O)O[C@H](CO)[C@@H](O)[C@@H]1O (stereo not given in full) [Glucosamine],0.508,0.407,0.896,1.07,1.28
O=C(c1ccccc1)c1ccc2n1CCC2C(=O)O (stereo not given) [Ketorolac tromethamine salt],0.861,0.868,0.834,0.47,0.82
CC[C@H](C)[C@H](N)C1=N[C@H](C(=O)N[C@@H](CC(C)C)C(=O)N[C@H](CCC(=O)[O-])C(=O)N[C@H](C(=O)N[C@H]2CCCCNC(=O)[C@H](CC(N)=O)NC(=O)[C@@H](CC(=O)[O-])NC(=O)[C@H](Cc3cnc[nH]3)NC(=O)[C@@H](Cc3ccccc3)NC(=O)[C@H]([C@@H](C)CC)NC(=O)[C@@H](CCCN)NC2=O)[C@@H](C)CC)CS1.[Zn+2] [Bacitracin Zinc],0.919,0.811,0.932,1.77,1.44
O=C(O)c1cc(O)c2c(c1)[C@H]([C@H]1c3cc(C(=O)O)cc(O)c3C(=O)c3c(O[C@@H]4O[C@H](CO)[C@@H](O)[C@H](O)[C@H]4O)cccc31)c1cccc(O[C@@H]3O[C@H](CO)[C@@H](O)[C@H](O)[C@H]3O)c1C2=O [Sennoside A],0.91,0.674,1.07,0.438,1.12
C[C@@H]1CN(c2c(F)c(N)c3c(=O)c(C(=O)O)cn(C4CC4)c3c2F)C[C@H](C)N1 [Sparfloxacin],0.878,1.28,0.552,0.632,1.26
O=C(C1CCCCC1)N1CC(=O)N2CCc3ccccc3C2C1 (stereo not given) [Praziquantel],0.868,0.773,0.97,0.33,1.36
CCN(CC)C(=O)c1cccnc1 [Nikethamide],1.44,1.13,1.17,0.66,1.38
COc1ccc(CN(CCN(C)C)c2ccccn2)cc1 [Pyrilamine Maleate],0.832,0.864,1.11,0.605,1.5

# Reference: the supplement of paper PMC10127200
